The values below come from PubChem BioAssay AID1347074 (Center for Chemical Genomics, University of Michigan, 2019).

Hit rate of the full screen: of about 47,000 compounds, about 2,800 (6%) were called active. Shown is part of a subset that was picked to be rich in actives. Unmarked numbers belong to inactive results. Rule as the data show it: active = z-score above about 3 (passing the limit was not always enough); inactive = the rest.

For this test, the target named is Endoribonuclease Dicer (Homo sapiens) (UniProt Q9UPY3). Description: inhibitors of Dicer pre-microRNA processing, primary screen, biochemical, cat-ELCCA, chemiluminescence (AID 1347074).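 Also: plate controls were vehicle for no effect and no enzyme for full effect; higher signal means more uncleaved substrate so more Dicer inhibition.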 Particulars: cat-ELCCA pre-miR-21 Dicer processing, at 25 µM, hits give high values.
Sequence of Endoribonuclease Dicer (Homo sapiens) (Q9UPY3 whole entry, looked up): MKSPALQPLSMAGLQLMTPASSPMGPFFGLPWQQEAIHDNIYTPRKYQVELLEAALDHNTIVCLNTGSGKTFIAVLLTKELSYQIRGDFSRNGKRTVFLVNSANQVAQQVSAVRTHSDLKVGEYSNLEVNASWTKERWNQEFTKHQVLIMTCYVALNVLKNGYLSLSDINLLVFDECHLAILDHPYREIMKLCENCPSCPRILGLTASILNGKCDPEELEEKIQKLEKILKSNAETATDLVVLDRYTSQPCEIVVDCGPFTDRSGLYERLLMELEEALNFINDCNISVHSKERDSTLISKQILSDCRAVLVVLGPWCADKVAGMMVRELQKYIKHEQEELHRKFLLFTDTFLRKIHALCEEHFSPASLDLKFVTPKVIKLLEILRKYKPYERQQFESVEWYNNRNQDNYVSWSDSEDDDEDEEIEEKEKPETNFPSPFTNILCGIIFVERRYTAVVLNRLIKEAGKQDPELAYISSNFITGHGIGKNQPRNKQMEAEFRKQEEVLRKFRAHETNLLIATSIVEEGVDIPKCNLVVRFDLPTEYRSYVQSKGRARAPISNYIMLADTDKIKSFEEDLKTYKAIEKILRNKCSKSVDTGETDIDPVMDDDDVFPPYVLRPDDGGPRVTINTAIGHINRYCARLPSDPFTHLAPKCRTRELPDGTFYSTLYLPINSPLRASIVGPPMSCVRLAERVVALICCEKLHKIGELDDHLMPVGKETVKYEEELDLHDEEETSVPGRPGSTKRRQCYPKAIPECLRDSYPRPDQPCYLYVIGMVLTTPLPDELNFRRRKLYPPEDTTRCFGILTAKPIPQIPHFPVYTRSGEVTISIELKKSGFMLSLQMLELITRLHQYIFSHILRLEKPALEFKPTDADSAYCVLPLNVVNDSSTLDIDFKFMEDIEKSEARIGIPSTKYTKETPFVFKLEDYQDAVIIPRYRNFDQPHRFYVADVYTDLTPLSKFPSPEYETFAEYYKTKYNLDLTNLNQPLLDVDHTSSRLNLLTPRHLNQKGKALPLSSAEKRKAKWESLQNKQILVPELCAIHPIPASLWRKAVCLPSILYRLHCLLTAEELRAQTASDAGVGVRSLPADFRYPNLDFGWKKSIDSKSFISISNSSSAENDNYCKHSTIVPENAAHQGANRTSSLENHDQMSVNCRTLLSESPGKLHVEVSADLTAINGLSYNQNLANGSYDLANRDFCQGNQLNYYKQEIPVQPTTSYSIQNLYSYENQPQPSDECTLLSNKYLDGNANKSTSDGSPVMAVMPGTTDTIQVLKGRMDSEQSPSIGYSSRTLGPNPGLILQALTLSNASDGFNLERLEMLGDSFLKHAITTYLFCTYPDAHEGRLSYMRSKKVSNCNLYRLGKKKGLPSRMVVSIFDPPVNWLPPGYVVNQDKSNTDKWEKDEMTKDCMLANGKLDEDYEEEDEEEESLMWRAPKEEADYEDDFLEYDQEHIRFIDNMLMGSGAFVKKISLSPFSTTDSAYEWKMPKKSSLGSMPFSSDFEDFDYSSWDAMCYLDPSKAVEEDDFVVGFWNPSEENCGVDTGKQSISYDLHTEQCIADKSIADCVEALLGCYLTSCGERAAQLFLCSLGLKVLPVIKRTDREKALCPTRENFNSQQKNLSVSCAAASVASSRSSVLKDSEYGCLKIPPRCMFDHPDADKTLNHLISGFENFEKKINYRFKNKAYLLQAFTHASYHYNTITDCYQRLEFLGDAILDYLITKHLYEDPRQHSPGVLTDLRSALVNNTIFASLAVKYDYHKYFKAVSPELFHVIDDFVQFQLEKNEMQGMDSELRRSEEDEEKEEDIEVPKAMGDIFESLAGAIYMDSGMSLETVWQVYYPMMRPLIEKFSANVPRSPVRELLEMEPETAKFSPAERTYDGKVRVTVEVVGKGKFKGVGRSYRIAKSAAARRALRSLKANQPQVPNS
Consider `CCn1c2c(c(=O)[nH]c1=O)C(c1ccccc1OC)C1=C(N2)c2ccccc2C1=O` (configuration not stated), for which the z-score was 2.33.

As for `COc1cc(CN(Cc2ccccc2)C(=S)Nc2c(C)cccc2C)cc(OC)c1OC`, the z-score was 1.24.

For the compound `CCn1c(C(O)c2ccc(C(C)C)cc2)nc2ccccc21` (configuration not stated), the z-score was 1.03.

On to `COC(=O)C1=C(C)NC2=C(C(=O)CC(c3ccccc3)C2)C1c1ccc(C)cc1` (configuration not stated), for which the z-score is 0.18.

As to `CC1(C)S[C@@H]2[C@H](NC(=O)COc3ccccc3)C(=O)N2C1C(=O)O` (some centres not stated) (tested in a mixture with another compound), the z-score was -0.17.

Take `COc1ccc(-c2noc(-c3ccc(Br)cc3)n2)cc1`: the z-score is 1.15.

With `CCCc1nnc2n1Nc1nc3ccccc3nc1S2`, the z-score was 0.21.

In the case of `Oc1c(C(Nc2ccccn2)c2ccncc2)ccc2cccnc12` (configuration not stated), the z-score was 1.37.

Turning to `O=C(CSc1nc2ccccc2nc1N1CCCC1)NCc1cccs1`, the z-score was 3.04 (active).

For the compound `CCCCC#Cc1cncc(C(=O)O)c1`, the z-score is 0.66.

As to `CC(C)(C)c1cc2nc(-c3ccc4c(c3)CCC4)cc(C(F)(F)F)n2n1`, the z-score was -1.01.

Turning to `CCOc1ccc(S(=O)(=O)n2ccnc2)c2ccccc12`, the z-score was 3.38 (active).

As for `O=C(NCc1cccnc1)c1cnc2ccccc2n1`, the z-score was 0.67.

Take `CSc1sc(C(=O)NN)cc1C#N`: the z-score is 1.26.

With `COc1cccc(OC)c1C(=O)NC(=O)Nc1c(C)cc(Br)cc1C`, the z-score is -0.89.

On to `Cc1cccc(Cl)c1N=C(N)N=C(N)N`, for which the z-score is 1.97.

In the case of `O=C1Nc2ccccc2C12NNC(=S)NN2`, the z-score was 8.53 (active).

For the compound `CC(C)NC(=O)NNc1cc(N(C)C)c(C#N)c(N(C)C)n1`, the z-score is -3.01.

In the case of `c1ccc(-c2oc3ncn4nc(-c5ccccn5)nc4c3c2-c2ccccc2)cc1`, the z-score is -0.36.

Consider `COc1cccc(C2Nc3cccc4cccc(c34)N2)c1OC`, for which the z-score is 3.14 (active).

As for `Cc1cc(C)c2c(N)c(C(=O)NNC(=S)Nc3ccccc3)sc2n1`, the z-score was 5.62 (active).

Consider `O=C(Nc1cc(Cl)cc(Cl)c1)Nc1cnccc1C(F)(F)F`, for which the z-score was 0.4.

Consider `COc1cccc(C2Oc3ccccc3C3CC(c4ccccc4O)=NN32)c1OC` (configuration not stated), for which the z-score is 6.13.

Take `O=C(O)C1Nc2ccc(Cl)cc2C2C=CCC12` (configuration not stated): the z-score was 15.4 (active).

In the case of `CCCc1c(C)nc2scc(-c3ccc(Cl)cc3)n2c1=O`, the z-score is 1.65.

For `CC1=C(C(=O)Nc2ccccc2)C(c2cccs2)C(C#N)=C(SCC(=O)O)N1` (configuration not stated), the z-score is 0.54.

In the case of `Cc1ccc(-c2cn3cc(C)ccc3n2)cc1`, the z-score is -0.35.

In the case of `COc1cc2c(cc1OC)C(C)N(Cc1cc(C)c(O)c(C)c1)CC2` (configuration not stated), the z-score is -0.23.

With `O=C1CC(c2ccccc2)Cc2nc(N3CCN(Cc4ccc5c(c4)OCO5)CC3)ncc21` (configuration not stated), the z-score is -1.59.

Turning to `O=C(c1cccnc1)N(c1cc2sc(=O)oc2c2ccccc12)S(=O)(=O)c1ccccc1`, the z-score is -2.86.

Take `CCCCOCC1CC2(CC(C)(c3csc(Nc4ccccc4Cl)n3)OC2=O)C(=O)O1` (configuration not stated): the z-score was 0.26.

Regarding `COc1ccc(-c2cc(C(F)(F)F)nc(SCC(=O)NC3CCCC3)n2)cc1OC`, the z-score is 1.64.

For `N#Cc1cccc(CSc2ncnc(N)n2)c1`, the z-score is 3.87 (active).

Take `O=C1C(=O)N(CCCn2ccnc2)C(c2ccco2)/C1=C(\O)c1ccccc1` (configuration not stated): the z-score was 2.79.

`CC1=CC(C)(C)N(C(=O)NC2CCCCC2)c2ccc(C)cc21`: the z-score is -5.39.

Regarding `COC(=O)C1=C(C)NC2=C(C(=O)CC(C)(C)C2)C1c1cc(Cl)c(O)c(OC)c1` (configuration not stated), the z-score was 3.12.

For `CCOC(=O)c1cc(Sc2ccccc2)cc(C(=O)OCC)n1`, the z-score was -0.71.

For the compound `CC1(C)Cc2c(sc3ncn4nc(-c5ccco5)nc4c23)C(C)(C)N1`, the z-score is 0.09.

As to `CC(C)=NNS(=O)(=O)c1ccc(C)cc1`, the z-score is -6.01.

In the case of `COc1ccc(-c2cn3ccc(C)cc3n2)cc1F`, the z-score was 3.54 (active).

On to `O=C1CCCC2=C1C(c1ccc([N+](=O)[O-])o1)Nc1ccc(C(=O)c3ccccc3)cc1N2` (configuration not stated), for which the z-score is 4.19 (active).

On to `O=S(=O)(c1cc(Cl)ccc1Cl)N1c2ccccc2OC1c1ccc(Cl)c(Cl)c1` (configuration not stated), for which the z-score was -0.36.

For `Nc1c(C(=O)c2ccc(Cl)cc2)sc2nc(-c3cccs3)cc(C(F)(F)F)c12`, the z-score was 4.28 (active).

As for `CCCCCOC(=O)COc1ccc2c(=O)c(Oc3cccc(C)c3)coc2c1`, the z-score was -1.17.

Turning to `CSc1nnc(/N=C/c2ccccc2O)s1`, the z-score is 0.16.

In the case of `O=C(CN1C(=O)/C(=C/c2ccccc2Cl)N=C1c1ccccc1)c1ccccc1`, the z-score was 0.22.

Consider `Cc1ccc(N=C2SC3(CC3)C(=O)N2c2ccc(C)cc2)cc1`, for which the z-score was 0.49.

Regarding `CC1=C(C(=O)OCc2ccccc2)C(c2ccc(O)cc2)C2=C(CCCC2=O)N1` (configuration not stated), the z-score was 0.01.

Turning to `CCc1ccnc(NC(=O)Nc2ccc(OCc3ccccc3)cc2)c1`, the z-score is 0.13.

As for `O=C(CC1(O)C(=O)N(CCc2ccccc2)c2ccccc21)c1cccc(-n2cccc2)c1` (configuration not stated), the z-score was -0.51.

For the compound `Cc1cc(Br)c(NC(=O)c2ccc(Cl)cc2)c(Br)c1`, the z-score is 4.71 (active).

As for `CCc1ccc(C2CC(=O)Nc3n[nH]c(-c4ccc(Cl)cc4)c32)cc1` (configuration not stated), the z-score is 0.45.

Take `ONC(=Nc1cccc(Cl)c1)c1ccccc1`: the z-score is 0.78.

In the case of `COc1ncnc2sc(C(=O)O)c(C)c12`, the z-score is 0.21.

As to `Fc1ccc2onc(-c3cnn(-c4ccccc4)c3)c2c1`, the z-score is 3.3 (active).

As to `CCOC(=O)C(NC(=O)c1ccccc1)(OC(C)C)C(F)(F)F` (configuration not stated), the z-score is 0.49.

For the compound `COc1ccc(-c2cc(C)nc3nc(N)nn23)cc1`, the z-score is -1.68.

In the case of `Cc1[nH]nc2oc(=O)c([N+](=O)[O-])c(C)c12`, the z-score was -1.74.

Consider `CCSCCOC(=O)C1=C(C)NC2=C(C(=O)CC(c3cccs3)C2)C1c1ccsc1` (configuration not stated), for which the z-score was 1.85.

For the compound `Cc1cc(C)nc(N2CCN(c3ncnc4sc5c(c34)CCCC5)CC2)n1`, the z-score was 5.88.

`COc1ccc2[nH]cc(CCC(=O)O)c2c1`: the z-score is 2.43.

With `COc1cc(/C=C2/N=C(c3ccccc3)N(C)C2=O)cc(OC)c1OC`, the z-score was 2.54.

Turning to `CCOC(=O)c1cc(CC)sc1NC(=O)c1cccc(C(F)(F)F)c1`, the z-score is 0.82.

As for `O=C(CSc1ncnc2c1sc1nc(N3CCOCC3)c3c(c12)CCCC3)N1CCCCC1`, the z-score is -0.18.

Regarding `S=c1[nH]nc(CSCc2nc(-c3ccccc3)cs2)n1-c1ccc(Cl)cc1`, the z-score is -0.05.

Take `NC1=NC(c2cc(F)cc(F)c2)n2c(nc3ccccc32)N1` (configuration not stated): the z-score was -1.88.

Take `O=c1c(-c2ccccc2)coc2cc(O)ccc12`: the z-score was 3.37 (active).

Regarding `CCC(C)c1ccccc1OCC(O)CN1C(=O)NC(C)(C)C1=O` (configuration not stated), the z-score was 0.96.

As for `COCc1cc(C)nc(Nc2ccc(C)cc2)c1C#N`, the z-score is -0.19.

As for `Clc1ccc(-c2nn3c(-c4ccc(Cl)cc4)nnc3s2)cc1`, the z-score is 0.14.

With `CCCc1ccc(C(=O)NNc2ccc(C)cc2C)cc1`, the z-score is 4.39 (active).

As for `CC1([N+](=O)[O-])COC(c2ccccc2)OC1` (configuration not stated), the z-score is 1.75.

As for `Cc1sc2nc(-c3ccccc3F)oc(=O)c2c1C`, the z-score was 3.11 (active).

As to `CC(c1ccccc1)C1C(C#N)=C(N)Oc2n[nH]c(-c3ccccc3)c21` (configuration not stated), the z-score was -0.54.

Turning to `c1ccc(CN2CCN(Cc3cn[nH]c3-c3ccccc3)CC2)cc1`, the z-score is -2.57.

For the compound `CCOCc1ccc2oc(C(=O)OCCN(CC)CC)cc2c1`, the z-score is 0.17.

For `COc1ccccc1C1=Nc2cccc3cccc(c23)N1`, the z-score is -0.3.

In the case of `Cc1ccc2nsnc2c1S(=O)(=O)Nc1ccc(Br)cc1`, the z-score is 5.39 (active).

As for `O=C(NCCC(O)C(=O)O)OCc1ccccc1` (configuration not stated), the z-score is -1.43.

Take `CC(C)(C)OC(=O)NCC(=O)OCc1ccc(CC(=O)O)cc1`: the z-score is 3.04 (active).

As for `Cn1c2c(c(=O)n(C)c1=O)C(C(=O)Nc1ccc(Cl)cc1)CC(=O)N2` (configuration not stated), the z-score is 1.36.

On to `Cc1ccc(-c2nnc(N3CCOCC3)c3ccccc23)cc1S(=O)(=O)N1CCCCC1`, for which the z-score was -4.68.
